Structures are written as SMILES. Values joined by “and” are separate entries in the source; they are usually repeats but may differ in a detail not shown here. Equal entries are not always repeated. Unmarked numbers belong to inactive results. Records with an inconclusive call do not appear. Active and inactive are the calls of the source. The call rests on the fitted dose curve. Non-standard residues stand in square brackets, D forms with d. Residues, ends and D or L forms follow the SMILES beside them. pGlu = O=C1CC[C@@H](C(=O)O)N1

The target of test [1] is Acetylcholinesterase (Homo sapiens) (UniProt P22303). The test can be described thus: Acetylcholinesterase (AChE) small molecule antagonists: colormetric cell-based qHTS assay (AID 1347395). Further: nearly all actives have a fitted effect of over 30% in size. Further: potency means the concentration at half of the fitted maximal effect. In a few lines:
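Homogeneous whole-cell format. SH-SY5Y cells seeded overnight, dosed with compound (30 min, 37 C, 5% CO2), then given DTNB/acetylthiocholine cocktail for 90 min at 37 C; colorimetric signal.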

Test [2] has the same target. Description: Acetylcholinesterase (AChE) small molecule antagonists: enzyme-based qHTS assay (AID 1347397). Further: nearly all actives have a fitted effect of over 55% in size. Further: potency means the concentration at half of the fitted maximal effect. Particulars: Potency: AChE enzyme activity inhibition; outcome: AChE enzyme activity inhibition. In a few lines: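 Recombinant human AChE, dispensed at 50 mU/mL, was preincubated with Tox21 10K compounds or DMSO vehicle for 30 min at room temperature. DTNB plus acetylthiocholine was then added, and thiocholine was measured colorimetrically after a further 10 min.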
Background: Quantitative high-throughput screening tests each substance at several concentrations.

Test [3] has the same target. The test can be described thus: Acetylcholinesterase (AChE) small molecule antagonists: fluorescence cell-based qHTS assay (AID 1347398). Further: nearly all actives have a fitted effect of over 50% in size. Further: potency means the concentration at half of the fitted maximal effect. The conditions noted are these: Potency: AChE activity; outcome: AChE activity. Summed up:
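Human SH-SY5Y cells were plated overnight at 37 C, exposed to compound for 30 min at 37 C, 5% CO2, then given acetylthiocholine plus Thiolite Green for 40 min at room temperature; thiocholine fluorescence (Ex/Em 490/520 nm) reports endogenous AChE activity.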

For test [4] the target is unchanged. The test can be described thus: Acetylcholinesterase (AChE) small molecule antagonists: enzyme-based qHTS assay with human liver microsomes (AID 1347399). Further: nearly all actives have a fitted effect of over 60% in size. The conditions noted are these: Potency: qHTS inhibition; outcome: qHTS inhibition. Summed up:
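Recombinant human AChE (50 mU/mL in the enzyme mix) and human liver microsomes (0.25 mg/mL final) were preincubated with compound and NADPH (0.25 mg/mL final) for 30 min at 37 C. Acetylthiocholine/DTNB was then added; thiocholine was read colorimetrically after 10 min at room temperature.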
On the % scale 0 is the no-effect control and ±100 the full control effect.

Chain of Acetylcholinesterase (Homo sapiens) (P22303 whole entry, looked up): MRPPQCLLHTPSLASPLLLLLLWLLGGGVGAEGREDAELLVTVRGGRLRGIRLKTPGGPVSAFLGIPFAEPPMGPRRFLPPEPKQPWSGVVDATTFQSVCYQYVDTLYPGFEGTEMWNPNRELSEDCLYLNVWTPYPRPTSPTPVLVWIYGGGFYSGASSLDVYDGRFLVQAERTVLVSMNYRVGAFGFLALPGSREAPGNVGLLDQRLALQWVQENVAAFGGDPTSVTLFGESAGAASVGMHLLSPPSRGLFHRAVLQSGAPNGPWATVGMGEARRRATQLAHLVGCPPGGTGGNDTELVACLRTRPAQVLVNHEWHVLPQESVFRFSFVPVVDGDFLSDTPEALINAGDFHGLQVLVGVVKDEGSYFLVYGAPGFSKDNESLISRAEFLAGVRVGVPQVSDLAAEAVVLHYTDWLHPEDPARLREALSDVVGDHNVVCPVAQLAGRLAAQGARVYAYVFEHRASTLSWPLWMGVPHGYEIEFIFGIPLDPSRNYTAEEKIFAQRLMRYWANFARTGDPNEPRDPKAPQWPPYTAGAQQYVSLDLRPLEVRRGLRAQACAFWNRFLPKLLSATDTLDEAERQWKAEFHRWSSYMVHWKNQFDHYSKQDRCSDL

Regarding `CC1C(C)(C)C2=C(C(=O)CCC2)C1(C)C` (stereo not given), the Potency entry in test [1], in test [2], in test [3] and in test [4] was “inactive” in each case.

Consider `CC[N+](CC)(CC(=O)Nc1c(C)cccc1C)Cc1ccccc1`, for which the Potency entry in test [1], in test [2], in test [3] and in test [4] was “inactive” each time.

For `O=C(O)c1ccc2c(c1)C(=O)OC2=O`, the Potency entry in test [1], in test [2], in test [3] and in test [4] was “inactive” each time.

`C#CCN(C)CCCOc1ccc(Cl)cc1Cl`: the Potency result in test [1], in test [2], in test [3] and in test [4] was “inactive” throughout.

On to `Nc1ccc(N=Nc2ccc(N)cc2)cc1`, for which the Potency entry in test [1], in test [2], in test [3] and in test [4] was “inactive” in each case.

Consider `O=C(O)c1nc(Cl)c(Cl)c(Cl)c1Cl`, for which the Potency entry in test [1], in test [2], in test [3] and in test [4] was “inactive” throughout.

Consider `OCC1CCCO1` (stereo not given), for which the Potency entry in test [1], in test [2], in test [3] and in test [4] was “inactive” in each case.

In the case of `C=CC(=O)OCCOC1C2CCC1C1CC=CC12` (stereo not given), the activity, negative = inhibition in test [1] was 0.351% [at 23.6 µM]. In addition, the activity change, negative = inhibition is 0.411% [at 23.6 µM] in test [2], -2.44% [at 23.8 µM] in test [3] and 0.164% [at 23.6 µM] in test [4].

In the case of `CCn1nc(C)c2c1C(=O)NCC(c1ccc(O)cc1)=N2`, the Potency result in test [1], in test [2], in test [3] and in test [4] was “inactive” each time.

On to `CC(CN(C)C)C(C)(O)Cc1ccc(Cl)cc1` (stereo not given), for which the Potency result in test [1], in test [2], in test [3] and in test [4] was “inactive” each time.

For the molecule `CCCCN(CCCC)CCCCCCN(CCCC)CCCC`, the Potency entry in test [1], in test [2], in test [3] and in test [4] was “inactive” each time.

On to `COc1cc(NC(=O)CC(C)=O)c(OC)cc1Cl`, for which the Potency result in test [1], in test [2], in test [3] and in test [4] was “inactive” throughout.

In the case of `CN(C)c1cc(NC(=O)CNC(C)(C)C)c(O)c2c1C[C@H]1C[C@H]3[C@H](N(C)C)C(=O)C(C(N)=O)=C(O)[C@@]3(O)C(=O)C1=C2O`, the Potency result in test [1], in test [2], in test [3] and in test [4] was “inactive” throughout.

Take `CC(CCC(=O)O)(c1ccc(O)cc1)c1ccc(O)cc1`: the Potency entry in test [1], in test [2], in test [3] and in test [4] was “inactive” throughout.

Turning to `OCc1c2ccccc2cc2ccccc12`, the Potency result in test [1], in test [2], in test [3] and in test [4] was “inactive” throughout.

Take `CC(C)COC(=O)/C=C/c1ccccc1`: the Potency result in test [1], in test [2], in test [3] and in test [4] was “inactive” each time.

As for `CC(=O)O[C@H]1C[C@@H]2CC[C@@]1(C)C2(C)C`, the Potency entry in test [1], in test [2], in test [3] and in test [4] was “inactive” each time.

Regarding `CC[C@]12CCCN3CCc4c(n(c5ccccc45)[C@@](O)(C(=O)OC)C1)[C@@H]32`, the Potency entry in test [1], in test [2], in test [3] and in test [4] was “inactive” in each case.

In the case of `COCC(C)OC(C)=O` (stereo not given), the Potency result in test [1], in test [2], in test [3] and in test [4] was “inactive” each time.

Take `Nc1nc(Cl)nc2c1ncn2[C@H]1C[C@H](O)[C@@H](CO)O1`: the Potency entry in test [1], in test [2], in test [3] and in test [4] was “inactive” each time.

For the molecule `Cc1ccccc1C(=O)Nc1ccc(C(=O)N2CCCC(N(C)C)c3ccccc32)cc1` (stereo not given), the Potency entry in test [1], in test [2], in test [3] and in test [4] was “inactive” in each case.

On to `CCCC1CCC(=O)O1` (stereo not given), for which the Potency result in test [1], in test [2], in test [3] and in test [4] was “inactive” each time.

With `COC(=O)Cc1cccc2ccccc12`, the Potency entry in test [1], in test [2], in test [3] and in test [4] was “inactive” in each case.

On to `CCOCCOCCOCC`, for which the Potency result in test [1], in test [2], in test [3] and in test [4] was “inactive” throughout.

In the case of `CCCc1ccccc1`, the Potency entry in test [1], in test [2], in test [3] and in test [4] was “inactive” throughout.

For the molecule `CN1CCCC1=O`, the Potency entry in test [1], in test [2], in test [3] and in test [4] was “inactive” throughout.

Turning to `C#Cc1cccc(Nc2ncnc3cc(OCCOC)c(OCCOC)cc23)c1`, the Potency result in test [1], in test [2], in test [3] and in test [4] was “inactive” throughout.

In the case of `Cc1cccc(O)c1C`, the Potency result in test [1], in test [2], in test [3] and in test [4] was “inactive” in each case.

As for `CC(C)=CC(=O)C=C(C)C`, the Potency result in test [1], in test [2], in test [3] and in test [4] was “inactive” in each case.

Consider `CC(CO)c1ccccc1` (stereo not given), for which the Potency entry in test [1], in test [2], in test [3] and in test [4] was “inactive” in each case.

As to `O=C1c2ccccc2C(=O)C1c1ccc(Br)cc1`, the Potency result in test [1], in test [2], in test [3] and in test [4] was “inactive” in each case.

On to `C=C1C(C)(C)[C@@]2(Cl)C(Cl)[C@]1(Cl)C(Cl)(Cl)C2(Cl)Cl` (stereo not given in full), for which the Potency result in test [1], in test [2], in test [3] and in test [4] was “inactive” throughout.

Take `O=Cc1ccc(O)c(O)c1O`: the Potency result in test [1], in test [2], in test [3] and in test [4] was “inactive” each time.

Turning to `OCC1(CO)COCOC1`, the Potency entry in test [1], in test [2], in test [3] and in test [4] was “inactive” each time.

With `CCC1CO1` (stereo not given), the Potency result in test [1], in test [2], in test [3] and in test [4] was “inactive” throughout.

As to `CCNC(=O)[C@@H]1CCCN1C(=O)[C@H](CCCN=C(N)N)NC(=O)[C@H](CC(C)C)NC(=O)CNC(=O)[C@H](Cc1ccc(O)cc1)NC(=O)[C@H](CO)NC(=O)[C@H](Cc1c[nH]c2ccccc12)NC(=O)[C@H](Cc1cnc[nH]1)NC(=O)[C@@H]1CCC(=O)N1` ([pGlu]HWSYGLRP-NHEt), the Potency entry in test [1], in test [2], in test [3] and in test [4] was “inactive” each time.

Take `Nc1ccccc1S(=O)(=O)O`: the Potency entry in test [1], in test [2], in test [3] and in test [4] was “inactive” in each case.

For `CC(O)C(=O)O` (stereo not given), the Potency result in test [1], in test [2], in test [3] and in test [4] was “inactive” throughout.

Take `CCCCCCCCCCCC[N+](C)(C)CCCS(=O)(=O)[O-]`: the Potency entry in test [1], in test [2], in test [3] and in test [4] was “inactive” throughout.

As for `C=CC(C)(CCC=C(C)C)OC(=O)/C=C/c1ccccc1` (stereo not given), the Potency entry in test [1], in test [2], in test [3] and in test [4] was “inactive” each time.

Regarding `CO/N=C(/C(=O)N[C@@H]1C(=O)N2C(C(=O)O)=C(COC(N)=O)CS[C@H]12)c1ccco1`, the Potency entry in test [1], in test [2], in test [3] and in test [4] was “inactive” in each case.

Turning to `CCOc1nc2cccc(C(=O)O)c2n1Cc1ccc(-c2ccccc2-c2nn[nH]n2)cc1`, the Potency result in test [1], in test [2], in test [3] and in test [4] was “inactive” in each case.

With `NC(=O)NC(=O)Cc1ccccc1`, the Potency entry in test [1], in test [2], in test [3] and in test [4] was “inactive” each time.

`O=[N+]([O-])C(CO)(CO)CO`: the Potency result in test [1], in test [2], in test [3] and in test [4] was “inactive” throughout.

`O=C(O)Cc1c(Cl)ccc(Cl)c1Cl`: the Potency entry in test [1], in test [2], in test [3] and in test [4] was “inactive” each time.

Consider `CCCC(C)CO` (stereo not given), for which the Potency result in test [1], in test [2], in test [3] and in test [4] was “inactive” in each case.

As to `Cc1ccc2c(n1)Oc1ccc(C(C)C(=O)OCC(=O)N(C)C)cc1C2` (stereo not given), the Potency in test [1] is 15.5 µM (active) and 12.3 µM (active); in test [2] it was 15.5 µM (active); in test [3] it was 4.9 µM (active). Moreover, the Potency entry in test [4] was “inactive”.

For `CCCCOCCOCCOCCO`, the Potency entry in test [1], in test [2], in test [3] and in test [4] was “inactive” in each case.

As for `c1cc[nH]c1`, the Potency entry in test [1], in test [2], in test [3] and in test [4] was “inactive” in each case.

As for `Nc1ccc(S(=O)(=O)Nc2ccc(Cl)nn2)cc1`, the Potency result in test [1], in test [2], in test [3] and in test [4] was “inactive” in each case.

Regarding `CCC(C)c1nccnc1OC` (stereo not given), the Potency result in test [1], in test [2], in test [3] and in test [4] was “inactive” throughout.

For the molecule `OC[C@H]1O[C@@H](n2cnc3c(=S)nc[nH]c32)[C@H](O)[C@@H]1O`, the Potency entry in test [1], in test [2], in test [3] and in test [4] was “inactive” in each case.

Turning to `O=C(O)C1=NN(c2ccc(S(=O)(=O)O)cc2)C(=O)C1`, the Potency result in test [1], in test [2], in test [3] and in test [4] was “inactive” throughout.

On to `C1CCC2OC2C1` (stereo not given), for which the Potency entry in test [1], in test [2], in test [3] and in test [4] was “inactive” throughout.

As for `C=CC(=O)OCCOCCOC(=O)C=C`, the Potency result in test [1], in test [2], in test [3] and in test [4] was “inactive” in each case.

In the case of `C/C(=C\c1ccc(C(=O)O)cc1)c1ccc2c(c1)C(C)(C)CCC2(C)C`, the Potency entry in test [1], in test [2], in test [3] and in test [4] was “inactive” in each case.

In the case of `CCCCCC=O`, the Potency entry in test [1], in test [2], in test [3] and in test [4] was “inactive” throughout.

For the molecule `CCCc1nn(C)c2c(=O)[nH]c(-c3cc(S(=O)(=O)N4CCN(C)CC4)ccc3OCC)nc12`, the Potency result in test [1], in test [2], in test [3] and in test [4] was “inactive” each time.

For `CCCCCCCCCCCC[N+](C)(C)CC(=O)[O-]`, the Potency entry in test [1], in test [2], in test [3] and in test [4] was “inactive” throughout.

Take `NC(=O)N(O)[C@@H]1C=C[C@H](Oc2cccc(Oc3ccc(F)cc3)c2)C1`: the Potency result in test [1], in test [2], in test [3] and in test [4] was “inactive” each time.

For the origin of these results see PubChem BioAssay (Tox21).
